Compounds with a hit are over-represented: about 0.45% of the library has one in this group of screens.
TRb-SRC2 inh: disrupts binding of human TR beta to SRC2; Potency, µM (doses to about 106 µM), inactives show at the highest dose activity change, negative = inhibition, hits mostly inhibitors; 280,000 compounds, 0.065% hits; TRbeta-SRC2 peptide binding, fluorescence polarization; receptor liganded with 1 µM T3;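 also: potency is read from the fitted curve at half-maximal effect; plate controls were bound peptide for no effect and peptide without receptor for full effect; nearly all actives have a fitted effect of over 50% in size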
Target sequence (P10828 whole entry, looked up): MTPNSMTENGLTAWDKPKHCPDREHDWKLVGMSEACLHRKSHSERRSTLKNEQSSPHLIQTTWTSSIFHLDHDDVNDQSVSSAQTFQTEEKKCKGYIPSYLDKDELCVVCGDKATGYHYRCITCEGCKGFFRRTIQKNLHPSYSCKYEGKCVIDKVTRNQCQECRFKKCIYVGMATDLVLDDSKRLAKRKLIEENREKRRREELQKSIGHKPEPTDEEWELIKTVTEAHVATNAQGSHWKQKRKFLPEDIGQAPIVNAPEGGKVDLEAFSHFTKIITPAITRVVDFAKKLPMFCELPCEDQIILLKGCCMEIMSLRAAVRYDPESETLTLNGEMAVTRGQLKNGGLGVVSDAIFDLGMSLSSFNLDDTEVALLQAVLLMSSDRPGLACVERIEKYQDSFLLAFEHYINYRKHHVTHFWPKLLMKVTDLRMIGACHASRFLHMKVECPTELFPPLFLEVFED
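Compounds were added to 0.6 uM TRb ligand-binding domain and 20 nM Texas Red-labeled SRC2 peptide in Tris buffer containing 1 uM T3, incubated 5 hr at ambient temperature, then read by fluorescence polarization.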
TexasRed fluor: alters Texas Red total fluorescence, flagging assay interference. TRb/SRC2 Texas Red total fluorescence interference. Potency, µM (titrated, usually from 106 µM), for the others: top-dose fluorescence change, negative = quenching. 280,000 compounds, 0.29% hits. AID 1479; active = well fitted curve in either direction with a large enough effect; inconclusive = small, poorly fitted or top-dose-only effect; also: potency is read from the fitted curve at half-maximal effect; % is scaled to controls: 0 for no effect and ±100 for the full control effect
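Human TRb ligand-binding domain at 0.6 uM with 20 nM Texas Red SRC2 peptide in Tris buffer containing 1 uM T3 and 5% DMSO, incubated with compound 5 h at ambient temperature. Total fluorescence (555/632 nm) calculated as parallel + 2 × perpendicular.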
CBFb RUNX1 block: inhibitors of human CBF-beta and RUNX1 interaction; 230,000 tested, under 10 active; Potency, µM (top dose mostly 59.8 µM), for the others: at the highest dose activity, negative = inhibition, usual class: inhibitors; AlphaScreen CBFb-His/RUNX1-biotin binding, biochemical; also: % of control where 0% means no effect
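Room-temperature protein-protein interaction test with 30 nM each of His-tagged CBF-beta and biotinylated RUNX1, 15 min with compound, then 90 min with nickel plus streptavidin beads. Signal read in AlphaScreen mode.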
ERG Ets-DNA blk: blocks human ERG Ets domain binding to DNA | AID 624246 | 370,000 compounds, 0.028% hits | P11308 | Potency, µM (highest dose often 76.9 µM), for inactives: at the highest dose FP activity, negative = inhibition, most hits filed as inhibitors | fluorescence polarization, His-ERG Ets domain / labelled DNA; active = well fitted inhibition curve with a large enough effect in the polarisation, with a control signal flat; inconclusive = small, poorly fitted or top-dose-only effect, or effect the other way, or a change in a side signal; inactive = no such curve, though single readings can be large or run the other way; the % refers to the polarisation;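 also: polarization taken with two DNA probes labelled with fluorescein and Texas red; potency is read from the fitted curve at half-maximal effect; % of control where 0% means no effect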
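His-tagged ERG Ets domain (1 uM in the protein solution; 300mM KCl, 50mM Tris-HCl, 1mM EDTA, 1mM DTT, pH 7.5) received compound, then a probe mix of 5 nM fluorescein-DNA and 100nM Texas-615-DNA. Fluorescence polarization was read for both dyes.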
Integrin act MD: activators of alpha7 integrin expression for muscular dystrophy; alpha7betagal myoblasts, beta-gal FDG fluorescence, 48 h; Potency, µM (titrated, usually from 38.3 µM), inactives show at the top dose activation, usual class: activators; 350,000 compounds, 0.064% hits;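 also: potency is read from the fitted curve at half-maximal effect; 100% = response of the positive control SU9516; nearly all actives have a fitted effect of over 60% in size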
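Alpha7betagal+/- myoblasts (passage 13) were plated 16-24 hr, then exposed to compounds (1:260 dilution of DMSO stock) for 48 hours at 37C. After MPER lysis, β-galactosidase reporter activity was read as FDG fluorescence (ex 480/em 540) after 30 minutes.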
GoLoco inh red: RGS12 GoLoco-Gai1 interaction inhibition | P63096 | Gai1:RGS12 GoLoco peptide FP, rhodamine, 10 min | Potency, µM (highest dose often 61.6 µM), inactives show top-dose activity, negative = inhibition, actives largely listed as inhibitors | 230,000 compounds, 0.44% hits | AID 880; active = well fitted inhibition curve with a large enough effect, not every such curve was filed as active; inactive = no such curve, though single readings can be large or run the other way; also: potency is read from the fitted curve at half-maximal effect; % is scaled to controls: 0 for no effect and ±100 for the full control effect; nearly all actives have a fitted effect of over 30% in size
Target sequence (P63096 whole entry, looked up): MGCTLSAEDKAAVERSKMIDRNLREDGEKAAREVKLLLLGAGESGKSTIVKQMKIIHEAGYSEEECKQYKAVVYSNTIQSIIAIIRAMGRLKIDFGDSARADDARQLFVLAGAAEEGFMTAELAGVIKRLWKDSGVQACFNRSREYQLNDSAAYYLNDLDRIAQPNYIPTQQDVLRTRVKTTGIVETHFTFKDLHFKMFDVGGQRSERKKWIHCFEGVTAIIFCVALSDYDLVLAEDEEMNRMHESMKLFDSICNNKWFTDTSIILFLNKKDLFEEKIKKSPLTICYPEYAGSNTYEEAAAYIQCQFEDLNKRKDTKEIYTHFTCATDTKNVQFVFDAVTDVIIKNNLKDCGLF
An asterisk follows results filed as active; ? = inconclusive; · = not tested or not shown; ! = not confirmed by another sample; [ ] = dose if it differs, or a comment. Unless noted, calls follow the shape of the dose curve; as a rule, active = well fitted curve in the direction sought with a large enough effect; inconclusive = small, poorly fitted or top-dose-only effect, or another doubt; inactive = no such curve, though single readings can be large; an effect the other way counts as inactive or inconclusive.

SMILES	TRb-SRC2 inh	TexasRed fluor	CBFb RUNX1 block	ERG Ets-DNA blk	Integrin act MD	GoLoco inh red
Cn1c(CN2CCOCC2)nc2cc(NC(=O)c3ccccc3[N+](=O)[O-])ccc21	-11%	100µM*[quencher]	·	0%	·	·
Cc1ccc(Nc2nnc(-c3cc4c(ccc5ccccc54)oc3=O)s2)cc1	?	0.032µM*[quencher]	·	1%	·	·
Fc1cc(F)c2nc(Nc3nc4cc5c(cc4s3)OCO5)sc2c1	24%	35µM*[quencher]	?	-2%	-40%	7%
CC(=O)CCc1c(C)c2cccc(C)c2[nH]c1=O	-9%	-1%	3%	·	21%	6%
O=C(Nc1ccc(Oc2cccnc2)cc1)c1ccccc1F	2%	-5%	-1%	-1%	15%	0%
Cc1oc(-c2ccccc2F)nc1CSCC(=O)NCCc1ccccc1	-28%	0.13µM*[quencher]	·	4%	·	·
O=C(NCc1ccc(-c2nc3ccccc3s2)cc1)c1ccco1	-10%	0.0006µM*[quencher]	-8%	-6%	-6%	12%
CCN(CC)Cc1c(O)c(Cl)cc2c(C)c(C)c(=O)oc12	1%	0%	-3%	-12%	-12%[7.66 µM]	1%
Cc1cccc(N2CCN(C(=O)Cn3sc4nc(C)cc(C)c4c3=O)CC2C)c1 (configuration not stated)	0%	-7%	-7%	-13%	-69%	1.4µM*
Cc1ccc(-c2onc3ccc(C(=O)/C=C/N(C)C)cc23)cc1	·	·	·	-9%	3.5µM*	·
Cc1cc2nc3c(=O)[nH]c(=O)nc-3n(CC(O)C(O)C(O)COP(=O)(O)O)c2cc1C (configuration not stated)	4%	-6%	-24%	·	·	16µM*
Nc1ccc(C(=O)N(CCO)CCO)cc1	3%	-2%	-3%	-13%	7%	15%
COc1ccccc1CNc1nc(-c2ccco2)nn1S(=O)(=O)c1ccc2ccccc2c1	-6%	1122µM*[quencher]	·	9%	·	·
CC[C@H](C)[C@H](NC(=O)[C@H](Cc1ccc(O)cc1)NC(=O)[C@@H]1CCCN1C(=O)[C@@H](N)CCCN=C(N)N)C(=O)N[C@@H](CC(C)C)C(=O)O	-2%	-7%	1%	·	·	·
C/C(=N\NC(=O)c1cc(-c2cccnc2)nc2ccccc12)c1ccccc1O	-19%[53 µM]	3.2µM*[quencher]	-2%	3%	-17%	43%
CCCS(=O)(=O)N1CCCC(C(=O)c2cccc(Cl)c2)C1 (configuration not stated)	-2%	-1%	6%	1%	6.3µM*	-5%
C=CCOC(=O)N[C@@H](CC(C)C)/C(C(=O)OC)=C(\C)NCc1ccccc1	2%	-2%	-6%	·	·	-4%
CCOCC	0%	4%	6%	·	·	·
CCn1c(CN2CCCCC2)nc2cc(NC(=O)c3ccc([N+](=O)[O-])cc3)ccc21	-4%	-11%	·	3%	·	·
O=c1[nH]nc(CNc2ccc(O)cc2)c2ccccc12	28µM*	45µM*[fluorescent]	-22%	?	-53%	-29%
O=c1c(-c2cc(-c3ccc(Cl)cc3)nc3c2COc2ccccc2-3)coc2ccccc12	1%	-3%	·	1%	·	·
CC[C@H](C)[C@H](N)C(=O)N[C@@H](CCCNC(=N)N)C(=O)N[C@@H](CCC(N)=O)C(=O)NCC(=O)N1CCC[C@H]1C(=O)N[C@@H](CCCCN)C(=O)N[C@@H](CCC(=O)O)C(=O)N1CCC[C@H]1C(=O)N[C@@H](Cc1ccccc1)C(=O)N[C@@H](CCCNC(=N)N)C(=O)N[C@@H](CC(=O)O)C(=O)N[C@@H](Cc1ccc(O)cc1)C(=O)N[C@H](C(=O)N[C@@H](CC(=O)O)C(=O)N[C@@H](CCCNC(=N)N)C(=O)N[C@@H](Cc1ccccc1)C(=O)N[C@@H](Cc1ccc(O)cc1)C(=O)N[C@@H](CCCCN)C(=O)N[C@H](C(=O)N[C@@H](CC(C)C)C(=O)O)[C@@H](C)O)C(C)C	-6%	-6%	2%	·	·	·
COC(=O)c1cc2oc3ccccc3c2n1Cc1ccc(C)cc1	0%	-8%	·	-4%	·	·
COc1cccc2c1C(=O)c1c(O)c3c(c(O)c1C2=O)C[C@](O)(C(C)=O)C[C@H]3O[C@@H]1C[C@H](N)[C@H](O)[C@H](C)O1	13µM*	14µM*[fluorescent]	-12%[21.7 µM]	·	·	3.2µM*
CCc1ccccc1NS(=O)(=O)c1ccc(-c2coc(C)n2)cc1	-20%	11µM*[quencher]	·	4%	·	·
SMILES	TRb-SRC2 inh	TexasRed fluor	CBFb RUNX1 block	ERG Ets-DNA blk	Integrin act MD	GoLoco inh red
CC1=CC(C)C2COC(c3ccc[n+](C)c3)C1C2C (configuration not stated)	6%	1%	-3%	·	-18%	28µM*
Cc1ccc(C(=O)N/N=C/c2ccc(-c3ccccc3[N+](=O)[O-])o2)cn1	?	32µM*[quencher]	-2%	2%	-31%	-4%
CCOc1ccc(NC(=O)CCc2nnc3n(C)c(=O)c4sccc4n23)cc1	30%[53 µM]	0.035µM*[quencher]	·	5%	·	·
CC(C)C[C@H](NC(=O)[C@H](CC(C)C)NC(=O)[C@@H](Cc1c[nH]c2ccccc12)NC(=O)[C@H](Cc1ccccc1)NC(=O)[C@@H](Cc1c[nH]c2ccccc12)NC(=O)[C@H](CCC(N)=O)NC(=O)[C@H](CCC(N)=O)NC(=O)[C@@H]1CCCN1C(=O)[C@H](CCCCN)NC(=O)[C@@H]1CCCN1C(=O)[C@@H](CCCNC(=N)N)NC(=O)[C@@H]1CCCN1C(=O)CNC(=O)[C@H](CC(C)C)NC(=O)[C@H](CC(C)C)NC(=O)[C@H](Cc1ccc(O)cc1)NC(=O)CNC(=O)[C@H](C)NC(=O)[C@H](CO)NC(=O)[C@H](CC(N)=O)NC(=O)[C@H](CC(C)C)NC(=O)[C@@H](NC(=O)[C@H](Cc1c[nH]c2ccccc12)NC(=O)CN)[C@@H](C)O)C(N)=O	10%	1%	9%	·	·	·
NC(=O)c1cccnc1Oc1ccc(Cl)cc1Cl	3%	0%	7%	2%	10µM*	-1%
CCC(C)(C)C1CCC(O)CC1 (configuration not stated)	1%[201 µM]	1%[201 µM]	·	·	·	·
c1cncc(CNc2cc(-c3ccoc3)ncn2)c1	·	·	·	·	·	13µM*
O=C(O)c1cccc(-n2sc3ccccc3c2=O)c1	·	·	·	-1%	-11%	·
Cc1ccc(-c2noc(CSc3nnc(C)n3-c3ccc(C)c(C)c3)n2)cc1	1%	-10%	·	2%	·	·
CC(=O)Nc1ccc(S(=O)(=O)N2CCc3nc(-c4ccccc4)c4c(c3C2)CO[C@@H](C)C4)cc1	-3%[11.2 µM]	-6%[11.2 µM]	6%[13.1 µM]	·	·	3%[14.2 µM]
Nc1c(Br)cc(Br)cc1CNC1CCC(O)CC1 (configuration not stated)	8%	-1%	-6%	12%	·	20µM*!
CC(=O)OC(C)(C)C1CC=C(C)CC1 (configuration not stated)	0%[201 µM]	3%[201 µM]	·	·	·	·
CO/N=C/C=C1/N(C)c2ccccc2C1(C)C	9%	0%	-6%	0%	22%	12%
O=C(COC(=O)Cn1cnc2ccccc21)Nc1cccc([N+](=O)[O-])c1	9%	0%	4%	1%	11µM*	4%
CCOc1ccc(NC(=O)CCCc2nnc3n(C)c(=O)c4sccc4n23)cc1	-7%	-2%	·	-1%	·	·
CC1(C)CC(=O)C2=C(C1)OC(N)=C(C#N)C21CCN(Cc2ccccc2)CC1	3%	0%	2%	0%	-17%	32%
CCCCS(=O)(=O)N1C2=NC(C(=O)OC)=C(C(=O)OC)[C@@H]3Nc4ccccc4[C@]23C[C@H]1C(=O)OC	7%[11.2 µM]	-3%[11.2 µM]	-7%[13.1 µM]	·	·	-2%[14.2 µM]
COc1ccc(CNc2ncnc3c2nc2n3CCCC2)cc1	-5%	18µM*[quencher]	·	2%	·	·
N#Cc1cccc(NC(=O)Cn2c3[n+](c4ccc(C(F)(F)F)cc42)CCCCC3)c1	-1%	-1%	12%	-2%	-32%	14µM*
O=c1c2ccccc2sn1-c1ccc(S(=O)(=O)N2CCCC2)cc1	·	·	-1%	·	-48%	0.16µM*
COC(=O)CCCC1=CC2=C(c3ccccc3)C(=O)C(C)(OC(=O)C3CCCC3)C(=O)C2=CN1CCCOC(C)C (configuration not stated)	7%[11.2 µM]	-17%[11.2 µM]	-9%[13.1 µM]	·	·	30%[14.2 µM]
CCOC(=O)C1OC1C(=O)N[C@@H](CC(C)C)C(=O)NCCC(C)C (some centres not stated)	9%	-2%	26%	·	·	·
COc1nc(Cl)cn(-c2ccc(C)cc2)c1=O	-5%	-3%	1%	-2%	-6%	-1%
O=C(Nc1ccc(F)cc1Cl)c1cnc(N2CCOCC2)c2ccccc12	-21%	11µM*[quencher]	·	2%	·	·
Nc1c(S(=O)(=O)O)cc(Nc2ccc(Nc3nc(Cl)nc(Nc4ccc(S(=O)(=O)O)cc4)n3)c(S(=O)(=O)O)c2)c2c1C(=O)c1ccccc1C2=O	10%	22µM*[quencher]	·	·	·	4%
O=C(O)c1cccc(NC(=O)c2cccc(S(=O)(=O)Nc3cccc(C(=O)O)c3)c2)c1	-7%	-5%	·	3%	·	·
CCCN(CCC)C(=O)CSc1nnc2cc(C)c3cc(C)cc(C)c3n12	-4%	-10%	·	1%	·	·
